High-throughput results from PubChem.
Hits are enriched below; roughly 2.2% of the tested compounds scored in any of these assays.
PPC-1+TRAIL kill: compounds killing PPC-1 cancer cells with TRAIL present (potentiator screen, no TRAIL-free arm); PPC-1 cells + TRAIL, ATPLite viability luminescence; cell killing (% activity), % at 4 µM or 5 µM; 220,000 compounds, 0.41% hits;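 active means cell killing above 50% in the first pass at 4 µM, then a duplicate retest at 5 µM averaging 50% or more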;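 further: plate controls were cells with TRAIL plus DMSO for no effect and medium-only wells lacking cells for full effect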
CF NFkB block: cystic fibrosis NF-kB activation inhibition | AID 588850 | KKLEB NF-kB-GFP reporter, PAF-induced, GFP fluorescence overnight | 360,000 compounds, 0.86% hits | inhibition, % at 5 µM;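 active means at least 50% inhibition at 5 µM, scaled per plate between neutral and stimulator controls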;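 further: PAF is a Pseudomonas aeruginosa culture filtrate used as stimulus; plate controls were PAF-stimulated DMSO wells for no effect and unstimulated DMSO wells for full effect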
HIF-2a block: blocks HIF-2a reporter activity | 786-0 RCC cells HIF-2a reporter, luciferase luminescence, overnight | inhibition, % at 18.8 µM | 360,000 compounds, 0.72% hits | AID 624352;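 active means inhibition of the luminescence signal of 40% or more relative to plate controls, in a single-dose primary screen at 18.75 µM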
KKLEB cytotox: CF airway cell cytotoxicity counter-screen | KKLEB CF airway cells viability, ATPlite luminescence, overnight; active compounds read low; cells stimulated with P. aeruginosa culture filtrate | activity change (cytotoxicity), % at 5 µM | 360,000 compounds, 0.36% hits | AID 602141;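 active means corrected activity change at or below -50% at 5 µM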
iPSC survival up: increases survival of single human iPS cells; hiPSC single-cell survival, ATPlite luminescence; 100% = ROCK inhibitor wells, 0% = DMSO; AID 602274; 360,000 compounds, 0.044% hits; survival enhancement, % at 20 µM; in the data active means survival enhancement above about 18%;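 further: cells exposed to compounds for 16 hours before the ATP read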
C8 TRAIL sens: caspase-8 TRAIL sensitization; NB7+C8 cells + TRAIL, ATPlite viability luminescence; inhibition (viability loss, TRAIL sensitization), % at 10 µM; 360,000 compounds, 1% hits;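 active means compounds causing at least 50% loss of cell viability in the single-dose screen, relative to plate controls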
CF NFkB inh conf: confirmation of cystic fibrosis induced NF-kB inhibitors | shares compounds with CF NFkB block | KKLEB CF airway cells, PAF-induced NF-kB-GFP fluorescence, overnight | inhibition, % at 5 µM | 1,300 compounds, 64% hits | AID 602472; in the data active means inhibition above about 40%;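 further: stimulus PAF is a Pseudomonas aeruginosa filtrate and not platelet activating factor; plate controls were DMSO wells with stimulus for no effect and unstimulated DMSO wells for full effect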
Mdm2 MdmX conf: Mdm2/MdmX (human) interaction inhibition, confirmed; shares compounds with HIF-2a block; SaOS-2 split-luciferase Mdm2/MdmX complementation, luminescence; 740 compounds, 99% hits; inhibition, % at 8 µM;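 active means mean inhibition of the luminescence signal across two replicates at or above 26 percent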
HIF-2a inh conf: confirmation of HIF-2a inhibitors. shares compounds with HIF-2a block. 786-0 RCC cells, HIF-2a luciferase reporter luminescence, overnight. inhibition, % at 18.8 µM. 1,800 compounds, 56% hits;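 active means mean inhibition across four replicates of at least 40 percent at the single tested concentration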
HIF-1a counter: HIF-1a inhibition counter-screen for HIF-2a hits | inhibition, % at 18.8 µM | 1,800 compounds, 72% hits | shares compounds with HIF-2a block | MiaPaCa-2 HIF-1a luciferase reporter, desferoxamine, overnight;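 active means mean inhibition of the reporter signal across four replicates at the single tested dose of 50% or more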
* = called active by the depositor.

Results for CC1CCN(CC(CS(=O)(=O)c2ccc([N+](=O)[O-])cc2)N2CCC(C)CC2)CC1 (configuration not stated) ?
PPC-1+TRAIL kill: 16; CF NFkB block: 96*; HIF-2a block: 93*; KKLEB cytotox: -42; iPSC survival up: -1; C8 TRAIL sens: 49; CF NFkB inh conf: 88*; Mdm2 MdmX conf: 103*; HIF-2a inh conf: 24; HIF-1a counter: 107*

What do the screens show for `COc1ccc(CNC(=O)c2nc(S(=O)(=O)Cc3ccccc3)ncc2Cl)cc1`?
CF NFkB block: 90*; HIF-2a block: 91*; KKLEB cytotox: -20; iPSC survival up: -1; C8 TRAIL sens: 31; CF NFkB inh conf: 71*; HIF-2a inh conf: 63*; HIF-1a counter: 35

What do the screens show for `CCCC(=O)N(Cc1cc(=O)[nH]c2ccccc12)c1cccc(C)c1`?
CF NFkB block: -5; HIF-2a block: 21; KKLEB cytotox: 4; iPSC survival up: 0; C8 TRAIL sens: 8

What do the screens show for `Cc1csc(CNc2ncnc3ccc(-c4ccoc4)cc23)c1`?
CF NFkB block: 71*; HIF-2a block: -2; KKLEB cytotox: -20; iPSC survival up: 0; C8 TRAIL sens: 3; CF NFkB inh conf: 83*; Mdm2 MdmX conf: 87*

How did O=C(c1ccccc1)C(CCC(CN1CCOCC1)C(=O)c1ccccc1)CN1CCOCC1 (configuration not stated) do in these assays?
PPC-1+TRAIL kill: -9; CF NFkB block: 84*; HIF-2a block: 76*; KKLEB cytotox: -41; iPSC survival up: -4; C8 TRAIL sens: -15; CF NFkB inh conf: -31; Mdm2 MdmX conf: 92*

Results for COc1cccc(-c2nnc3n2N=C(C(C)(C)C)CS3)c1 ?
PPC-1+TRAIL kill: 20; CF NFkB block: 94*; HIF-2a block: 27; KKLEB cytotox: -24; iPSC survival up: 0; C8 TRAIL sens: 34; CF NFkB inh conf: 98*; Mdm2 MdmX conf: 103*

Results for Cn1c(=O)c2ccccc2n(Cc2cccc(F)c2)c1=O ?
CF NFkB block: 14; HIF-2a block: 16; KKLEB cytotox: 2; iPSC survival up: 0; C8 TRAIL sens: -6

How did Cn1nnnc1Sc1ncnc2scc(-c3cccc(F)c3)c12 do in these assays?
CF NFkB block: 66*; HIF-2a block: 75*; KKLEB cytotox: -17; iPSC survival up: -1; C8 TRAIL sens: 15; CF NFkB inh conf: 29; Mdm2 MdmX conf: 103*; HIF-2a inh conf: 54*; HIF-1a counter: 104*

Results for Cc1ccc(Nc2nc3nonc3[nH]c2=O)cc1C ?
PPC-1+TRAIL kill: 36; CF NFkB block: -18; HIF-2a block: -167; KKLEB cytotox: 2; iPSC survival up: -1; C8 TRAIL sens: 27

How did Cc1ccccc1NC(=O)COC(=O)c1ccc(S(C)(=O)=O)c([N+](=O)[O-])c1 do in these assays?
PPC-1+TRAIL kill: -2; CF NFkB block: 53*; HIF-2a block: 93*; KKLEB cytotox: -20; iPSC survival up: -2; C8 TRAIL sens: -7; CF NFkB inh conf: 27; HIF-2a inh conf: 15; HIF-1a counter: 0

How did O=C(c1ccc(Cl)nc1)c1cccs1 do in these assays?
PPC-1+TRAIL kill: 3

What do the screens show for `N#CC(C#N)=C1C=CC=CN1/C(=C\c1ccco1)C(=O)c1ccc(-c2ccccc2)cc1`?
PPC-1+TRAIL kill: 29; CF NFkB block: 83*; HIF-2a block: 83*; KKLEB cytotox: -50; iPSC survival up: 0; C8 TRAIL sens: 4; CF NFkB inh conf: -51; HIF-2a inh conf: 97*; HIF-1a counter: 106*

How did O=C(Nc1cccc(-c2cnc3ccccc3n2)c1)c1cccc(NC(=O)c2ccco2)c1 do in these assays?
PPC-1+TRAIL kill: 0; CF NFkB block: 67*; HIF-2a block: -69; KKLEB cytotox: -10; iPSC survival up: 1; C8 TRAIL sens: 43; CF NFkB inh conf: 108*

Results for C#CCN(C[C@@H]1[C@@H](OC(=O)NCc2ccco2)[C@@H](OC(=O)NCc2ccco2)Cn2c(=O)ccc(=O)n21)S(=O)(=O)c1ccc(C)cc1 ?
CF NFkB block: 66*; HIF-2a block: 43*; KKLEB cytotox: -21; iPSC survival up: -2; C8 TRAIL sens: 15; CF NFkB inh conf: 52*; HIF-2a inh conf: 44*; HIF-1a counter: 107*

Results for Nc1cccnc1S(=O)(=O)c1ccccc1 ?
CF NFkB block: 0; HIF-2a block: 20; KKLEB cytotox: 4; iPSC survival up: 0; C8 TRAIL sens: -2

What do the screens show for `Cc1nn(-c2ccccn2)c2c1C(=O)C(Br)CC2` (configuration not stated)?
PPC-1+TRAIL kill: 1; CF NFkB block: -18; HIF-2a block: 9; KKLEB cytotox: 4; iPSC survival up: 0; C8 TRAIL sens: -4

How did O=C(NC(=S)Nc1ccccc1N1CCCCC1)c1ccco1 do in these assays?
PPC-1+TRAIL kill: -7; CF NFkB block: -12; HIF-2a block: -6; KKLEB cytotox: -5; iPSC survival up: -1; C8 TRAIL sens: -3

Results for CN(C)/C=C1\Oc2ccc3ccccc3c2C1=O ?
PPC-1+TRAIL kill: -2; CF NFkB block: -20; HIF-2a block: -318; KKLEB cytotox: 0; iPSC survival up: -1; C8 TRAIL sens: 2

What do the screens show for `O=C(Nc1ccc(OCc2ccccc2)cc1)c1cccnc1`?
PPC-1+TRAIL kill: 18; CF NFkB block: 7; HIF-2a block: -107; KKLEB cytotox: 9; iPSC survival up: 2; C8 TRAIL sens: 9

What do the screens show for `CN(C)CCCN(C(=O)CCOc1ccccc1)c1nc2ccc(F)cc2s1`?
PPC-1+TRAIL kill: 35; CF NFkB block: 91*; HIF-2a block: 6; KKLEB cytotox: -35; iPSC survival up: 0; C8 TRAIL sens: 6; CF NFkB inh conf: 69*
